# Test results as given in the supplement of paper PMC4466140.
# B1: unnamed (peptide)
# chain: DFTLPPPPPPPGLDE
# B2: unnamed (peptide)
# chain: ANNQGPPNLPARDKS
# Target: AgAbp1
# Experiment: SPOT peptide array binding signal intensity (averaged, normalized) (arbitrary units (background-subtracted, floor 0; scale differs between SH3 domains)); higher = stronger binding of the SH3 domain to the peptide
# Procedure, shortened: (§1)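 E. coli BL21(DE3) was used to express GST-fused SH3 domains from four yeast species, which were then purified on glutathione Sepharose. These were incubated at 10 μg/ml in TBS-based blocking buffer overnight at 4°C on cellulose membranes carrying synthetic 15-mer peptides, in which cysteines were replaced by serines. Binding signal is the replicate average of normalized, background-subtracted spot intensity, in arbitrary units that differ between domains.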
row,Binder,SPOT peptide array binding signal intensity
1,B1,5
2,B2,4.5

# Target: AgBbc1
# Experiment: as above
# Procedure, shortened: as §1
row,Binder,SPOT peptide array binding signal intensity
1,B1,≤ 0
2,B2,0.25

# Target: AgBem1-D1
# Experiment: as above
# Procedure, shortened: as §1
row,Binder,SPOT peptide array binding signal intensity
1,B1,≤ 0
2,B2,3.5

# Target: AgBzz1-D1
# Experiment: as above
# Procedure, shortened: as §1
row,Binder,SPOT peptide array binding signal intensity
1,B1,≤ 0
2,B2,9.5

# Target: AgBzz1-D2
# Experiment: as above
# Procedure, shortened: as §1
row,Binder,SPOT peptide array binding signal intensity
1,B1,≤ 0
2,B2,4

# Target: AgCyk3
# Experiment: as above
# Procedure, shortened: as §1
row,Binder,SPOT peptide array binding signal intensity
1,B1,≤ 0
2,B2,≤ 0

# Target: AgFus1
# Experiment: as above
# Procedure, shortened: as §1
row,Binder,SPOT peptide array binding signal intensity
1,B1,≤ 0
2,B2,≤ 0

# Target: AgHof1
# Experiment: as above
# Procedure, shortened: as §1
row,Binder,SPOT peptide array binding signal intensity
1,B1,57.5
2,B2,1

# Target: AgHse1
# Experiment: as above
# Procedure, shortened: as §1
row,Binder,SPOT peptide array binding signal intensity
1,B1,≤ 0
2,B2,≤ 0

# Target: AgLsb1
# Experiment: as above
# Procedure, shortened: as §1
row,Binder,SPOT peptide array binding signal intensity
1,B1,2
2,B2,144

# Target: AgLsb4
# Experiment: as above
# Procedure, shortened: as §1
row,Binder,SPOT peptide array binding signal intensity
1,B1,≤ 0
2,B2,4990

# Target: AgMyo5
# Experiment: as above
# Procedure, shortened: as §1
row,Binder,SPOT peptide array binding signal intensity
1,B1,1550
2,B2,≤ 0

# Target: AgNbp2
# Experiment: as above
# Procedure, shortened: as §1
row,Binder,SPOT peptide array binding signal intensity
1,B1,32.5
2,B2,≤ 0

# Target: AgRvs167
# Experiment: as above
# Procedure, shortened: as §1
row,Binder,SPOT peptide array binding signal intensity
1,B1,1.67
2,B2,274

# Target: AgSho1
# Experiment: as above
# Procedure, shortened: as §1
row,Binder,SPOT peptide array binding signal intensity
1,B1,2
2,B2,≤ 0

# Target: AgSla1-D1-D2
# Experiment: as above
# Procedure, shortened: as §1
row,Binder,SPOT peptide array binding signal intensity
1,B1,1
2,B2,≤ 0

# Target: AgSla1-D3
# Experiment: as above
# Procedure, shortened: as §1
row,Binder,SPOT peptide array binding signal intensity
1,B1,0.5
2,B2,0.75

# Target: CaAbp1-D1
# Experiment: as above
# Procedure, shortened: as §1
row,Binder,SPOT peptide array binding signal intensity
1,B1,≤ 0
2,B2,8

# Target: CaAbp1-D2
# Experiment: as above
# Procedure, shortened: as §1
row,Binder,SPOT peptide array binding signal intensity
1,B1,≤ 0
2,B2,18.5

# Target: CaBbc1
# Experiment: as above
# Procedure, shortened: as §1
row,Binder,SPOT peptide array binding signal intensity
1,B1,≤ 0
2,B2,20.5

# Target: CaBem1-D1
# Experiment: as above
# Procedure, shortened: as §1
row,Binder,SPOT peptide array binding signal intensity
1,B1,0.5
2,B2,≤ 0

# Target: CaBzz1-D1
# Experiment: as above
# Procedure, shortened: as §1
row,Binder,SPOT peptide array binding signal intensity
1,B1,136
2,B2,6.5

# Target: CaBzz1-D2
# Experiment: as above
# Procedure, shortened: as §1
row,Binder,SPOT peptide array binding signal intensity
1,B1,5.5
2,B2,4.5

# Target: CaCyk3
# Experiment: as above
# Procedure, shortened: as §1
row,Binder,SPOT peptide array binding signal intensity
1,B1,≤ 0
2,B2,≤ 0

# Target: CaFus1
# Experiment: as above
# Procedure, shortened: as §1
row,Binder,SPOT peptide array binding signal intensity
1,B1,≤ 0
2,B2,≤ 0

# Target: CaHof1
# Experiment: as above
# Procedure, shortened: as §1
row,Binder,SPOT peptide array binding signal intensity
1,B1,≤ 0
2,B2,≤ 0

# Target: CaHse1
# Experiment: as above
# Procedure, shortened: as §1
row,Binder,SPOT peptide array binding signal intensity
1,B1,≤ 0
2,B2,38.8

# Target: CaLsb1
# Experiment: as above
# Procedure, shortened: as §1
row,Binder,SPOT peptide array binding signal intensity
1,B1,0.5
2,B2,≤ 0

# Target: CaLsb4
# Experiment: as above
# Procedure, shortened: as §1
row,Binder,SPOT peptide array binding signal intensity
1,B1,≤ 0
2,B2,5930

# Target: CaMyo5
# Experiment: as above
# Procedure, shortened: as §1
row,Binder,SPOT peptide array binding signal intensity
1,B1,8
2,B2,0.5

# Target: CaNbp2
# Experiment: as above
# Procedure, shortened: as §1
row,Binder,SPOT peptide array binding signal intensity
1,B1,20
2,B2,≤ 0

# Target: CaRvs167
# Experiment: as above
# Procedure, shortened: as §1
row,Binder,SPOT peptide array binding signal intensity
1,B1,≤ 0
2,B2,2230

# Target: CaRvs167-3
# Experiment: as above
# Procedure, shortened: as §1
row,Binder,SPOT peptide array binding signal intensity
1,B1,≤ 0
2,B2,3

# Target: CaSho1
# Experiment: as above
# Procedure, shortened: as §1
row,Binder,SPOT peptide array binding signal intensity
1,B1,≤ 0
2,B2,≤ 0

# Target: CaSla1-D1-D2
# Experiment: as above
# Procedure, shortened: as §1
row,Binder,SPOT peptide array binding signal intensity
1,B1,≤ 0
2,B2,≤ 0

# Target: CaSla1-D3
# Experiment: as above
# Procedure, shortened: as §1
row,Binder,SPOT peptide array binding signal intensity
1,B1,≤ 0
2,B2,≤ 0

# Target: ScAbp1
# Experiment: as above
# Procedure, shortened: as §1
row,Binder,SPOT peptide array binding signal intensity
1,B1,≤ 0
2,B2,7

# Target: ScBbc1
# Experiment: as above
# Procedure, shortened: as §1
row,Binder,SPOT peptide array binding signal intensity
1,B1,≤ 0
2,B2,2

# Target: ScBem1-D1
# Experiment: as above
# Procedure, shortened: as §1
row,Binder,SPOT peptide array binding signal intensity
1,B1,≤ 0
2,B2,≤ 0

# Target: ScBzz1-D1
# Experiment: as above
# Procedure, shortened: as §1
row,Binder,SPOT peptide array binding signal intensity
1,B1,≤ 0
2,B2,5

# Target: ScBzz1-D2
# Experiment: as above
# Procedure, shortened: as §1
row,Binder,SPOT peptide array binding signal intensity
1,B1,1
2,B2,1

# Target: ScCyk3
# Experiment: as above
# Procedure, shortened: as §1
row,Binder,SPOT peptide array binding signal intensity
1,B1,0.5
2,B2,≤ 0

# Target: ScFus1
# Experiment: as above
# Procedure, shortened: as §1
row,Binder,SPOT peptide array binding signal intensity
1,B1,3
2,B2,2

# Target: ScHof1
# Experiment: as above
# Procedure, shortened: as §1
row,Binder,SPOT peptide array binding signal intensity
1,B1,14.8
2,B2,2

# Target: ScHse1
# Experiment: as above
# Procedure, shortened: as §1
row,Binder,SPOT peptide array binding signal intensity
1,B1,≤ 0
2,B2,42.5

# Target: ScLsb1
# Experiment: as above
# Procedure, shortened: as §1
row,Binder,SPOT peptide array binding signal intensity
1,B1,≤ 0
2,B2,645

# Target: ScLsb2
# Experiment: as above
# Procedure, shortened: as §1
row,Binder,SPOT peptide array binding signal intensity
1,B1,3.5
2,B2,5

# Target: ScLsb3
# Experiment: as above
# Procedure, shortened: as §1
row,Binder,SPOT peptide array binding signal intensity
1,B1,≤ 0
2,B2,7290

# Target: ScLsb4
# Experiment: as above
# Procedure, shortened: as §1
row,Binder,SPOT peptide array binding signal intensity
1,B1,≤ 0
2,B2,4380

# Target: ScMyo3
# Experiment: as above
# Procedure, shortened: as §1
row,Binder,SPOT peptide array binding signal intensity
1,B1,2030
2,B2,≤ 0

# Target: ScMyo5
# Experiment: as above
# Procedure, shortened: as §1
row,Binder,SPOT peptide array binding signal intensity
1,B1,1990
2,B2,≤ 0

# Target: ScNbp2
# Experiment: as above
# Procedure, shortened: as §1
row,Binder,SPOT peptide array binding signal intensity
1,B1,18
2,B2,≤ 0

# Target: ScPex13
# Experiment: as above
# Procedure, shortened: as §1
row,Binder,SPOT peptide array binding signal intensity
1,B1,≤ 0
2,B2,472

# Target: ScRvs167
# Experiment: as above
# Procedure, shortened: as §1
row,Binder,SPOT peptide array binding signal intensity
1,B1,3.33
2,B2,2820

# Target: ScSho1
# Experiment: as above
# Procedure, shortened: as §1
row,Binder,SPOT peptide array binding signal intensity
1,B1,≤ 0
2,B2,≤ 0

# Target: ScSla1-D1-D2
# Experiment: as above
# Procedure, shortened: as §1
row,Binder,SPOT peptide array binding signal intensity
1,B1,≤ 0
2,B2,≤ 0

# Target: ScSla1-D3
# Experiment: as above
# Procedure, shortened: as §1
row,Binder,SPOT peptide array binding signal intensity
1,B1,≤ 0
2,B2,0.75

# Target: SpAbp1-D1
# Experiment: as above
# Procedure, shortened: as §1
row,Binder,SPOT peptide array binding signal intensity
1,B1,≤ 0
2,B2,≤ 0

# Target: SpBbc1
# Experiment: as above
# Procedure, shortened: as §1
row,Binder,SPOT peptide array binding signal intensity
1,B1,≤ 0
2,B2,≤ 0

# Target: SpBzz1-D1
# Experiment: as above
# Procedure, shortened: as §1
row,Binder,SPOT peptide array binding signal intensity
1,B1,1300
2,B2,6

# Target: SpBzz1-D2
# Experiment: as above
# Procedure, shortened: as §1
row,Binder,SPOT peptide array binding signal intensity
1,B1,2.5

# Target: SpCyk3
# Experiment: as above
# Procedure, shortened: as §1
row,Binder,SPOT peptide array binding signal intensity
1,B1,≤ 0

# Target: SpHof1
# Experiment: as above
# Procedure, shortened: as §1
row,Binder,SPOT peptide array binding signal intensity
1,B1,2

# Target: SpHof1-2
# Experiment: as above
# Procedure, shortened: as §1
row,Binder,SPOT peptide array binding signal intensity
1,B1,2.5

# Target: SpHof1-3
# Experiment: as above
# Procedure, shortened: as §1
row,Binder,SPOT peptide array binding signal intensity
1,B1,1.5

# Target: SpHse1
# Experiment: as above
# Procedure, shortened: as §1
row,Binder,SPOT peptide array binding signal intensity
1,B1,≤ 0

# Target: SpLsb1
# Experiment: as above
# Procedure, shortened: as §1
row,Binder,SPOT peptide array binding signal intensity
1,B1,≤ 0

# Target: SpLsb4
# Experiment: as above
# Procedure, shortened: as §1
row,Binder,SPOT peptide array binding signal intensity
1,B1,≤ 0

# Target: SpMyo1
# Experiment: as above
# Procedure, shortened: as §1
row,Binder,SPOT peptide array binding signal intensity
1,B1,1210

# Target: SpNbp2
# Experiment: as above
# Procedure, shortened: as §1
row,Binder,SPOT peptide array binding signal intensity
1,B1,9

# Target: SpPex13
# Experiment: as above
# Procedure, shortened: as §1
row,Binder,SPOT peptide array binding signal intensity
1,B1,≤ 0

# Target: SpRvs167
# Experiment: as above
# Procedure, shortened: as §1
row,Binder,SPOT peptide array binding signal intensity
1,B1,≤ 0

# Target: SpSla1-D1-D2
# Experiment: as above
# Procedure, shortened: as §1
row,Binder,SPOT peptide array binding signal intensity
1,B1,≤ 0

# Target: SpSla1-D3
# Experiment: as above
# Procedure, shortened: as §1
row,Binder,SPOT peptide array binding signal intensity
1,B1,≤ 0
